Source: PubChem BioAssay (EPA / NIEHS)
Several values for one entry are separate records, joined by “and”; a condition that tells them apart may be missing. Equal entries are not always repeated. The source holds several records for some structures; these can differ, active in one and inactive in another. Activity calls are given as the source filed them. Rule for the calls: active = hit-call score of the fitted dose curve at least 0.9, where 1 is the maximum; inactive = score below 0.9.

What was measured:
[1] = read-out: Matrix Metallopeptidase 1 (MMP1), MMP1 (gene 4312); test: BSK_MyoF_MMP1: BioMAP Diversity Plus: MyoF Assay for Matrix Metallopeptidase 1 (MMP1) Biomarker Activity (AID 2284268); conditions: primary human lung fibroblasts
How it was run: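 Human lung fibroblast primary cells; MMP1 measured by ELISA 24 h after dosing, fitted in the positive direction relative to DMSO. Parallel SRB staining (0.1%, after 10% TCA fixation, 560 nm) assesses overt cytotoxicity.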

[2] = read-out: TIMP metallopeptidase inhibitor 1 (TIMP1), TIMP1 (gene 7076); test: BSK_MyoF_TIMP1: BioMAP Diversity Plus: MyoF Assay for TIMP metallopeptidase inhibitor 1 (TIMP1) Biomarker Activity (AID 2284269); conditions: primary human lung fibroblasts
How it was run: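 TIMP-1 levels were determined by ELISA in human lung fibroblasts treated for 24 h. DMSO served as negative control and baseline for upward curve fitting.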

[3] = read-out: Intercellular Adhesion Molecule 1 (ICAM1), ICAM1 (gene 3383); test: BSK_BE3C_ICAM1: BioMAP Diversity Plus: BE3C Assay for Intercellular Adhesion Molecule 1 (ICAM1) Biomarker Activity (AID 2284278); conditions: primary human bronchial epithelial cells;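 for outcome: cell-surface ICAM-1 protein level quantified by ELISA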
How it was run: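 Human primary bronchial epithelial cultures; compound added; 24 h incubation; cell-surface ICAM-1 measured by ELISA; signal increase fitted relative to DMSO negative control.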

[4] = read-out: Interferon-inducible T-cell alpha chemoattractant (ITAC), CXCL11 (gene 6373); test: BSK_BE3C_ITAC: BioMAP Diversity Plus: BE3C Assay for Interferon-inducible T-cell alpha chemoattractant (ITAC) Biomarker Activity (AID 2284279); conditions: primary human bronchial epithelial cells
How it was run: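 The assay measures I-TAC levels by ELISA in human primary bronchial epithelial cell cultures 24 hours after chemical treatment. Values reflect signal increase over the DMSO baseline.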

[5] = read-out: Interleukin-8 (IL8), CXCL8 (gene 3576); test: BSK_BE3C_IL8: BioMAP Diversity Plus: BE3C Assay for Interleukin-8 (IL8) Biomarker Activity (AID 2284280); conditions: primary human bronchial epithelial cells
How it was run: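 IL-8 signal gain, normalised to DMSO vehicle, was scored after a 24 h chemical exposure of primary human bronchial epithelial cells, with detection by ELISA.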

[6] = read-out: Epidermal growth factor receptor (EGFR), EGFR (gene 1956); test: BSK_BE3C_EGFR: BioMAP Diversity Plus: BE3C Assay for Epidermal growth factor receptor (EGFR) Biomarker Activity (AID 2284281); conditions: primary human bronchial epithelial cells
How it was run: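 Compound is added to human bronchial epithelial cells, cells incubate 24 h, then EGFR is detected by ELISA. Values reflect positive-direction fitting relative to DMSO.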

KRT18 (gene 3875) = test: BSK_BE3C_Keratin818: BioMAP Diversity Plus: BE3C Assay for Keratin 818 Biomarker Activity (AID 2284282); conditions: primary human bronchial epithelial cells
How it was run: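 Chemicals are added to human lung bronchial epithelial primary cells (BE3C system) and incubated 24 h. Keratin 8/18 is then measured by ELISA, with parallel SRB total-protein staining gauging overt cytotoxicity.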

[7] = read-out: Matrix Metallopeptidase 9 (MMP9), MMP9 (gene 4318); test: BSK_BE3C_MMP9: BioMAP Diversity Plus: BE3C Assay for Matrix Metallopeptidase 9 (MMP9) Biomarker Activity (AID 2284283); conditions: primary human bronchial epithelial cells
How it was run: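 Human primary bronchial epithelial cells exposed 24 h to compound. MMP9 quantified by ELISA. SRB total-protein staining of parallel cultures assesses cytotoxicity. Positive-direction fit relative to DMSO.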

[8] = read-out: Plasminogen activator inhibitor-1 (PAI1), SERPINE1 (gene 5054); test: BSK_CASM3C_PAI1: BioMAP Diversity Plus: CASM3C Assay for Plasminogen activator inhibitor-1 (PAI1) Biomarker Activity (AID 2284284); conditions: primary human coronary artery smooth muscle cells;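 note: PAI-1 protein level measured by ELISA 24 h after dosing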
[9] = read-out: Monocyte Chemoattractant Protein-1 (MCP1), CCL2 (gene 6347); test: BSK_hDFCGF_MCP1: BioMAP Diversity Plus: hDFCGF Assay for Monocyte Chemoattractant Protein-1 (MCP1) Biomarker Activity (AID 2284285); conditions: primary human foreskin fibroblasts
How it was run: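 Human foreskin fibroblasts (hDFCGF system) were exposed to compound and secreted MCP-1 was measured by ELISA after 24 hours. Activity was fitted relative to DMSO. Cytotoxicity was checked by SRB total-protein staining in parallel cultures.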

## COc1ccc2nc(N)sc2c1
[1]
  outcome: inactive
[2]
  outcome: inactive

## CC(C)(c1cc(Br)c(OCCO)c(Br)c1)c1cc(Br)c(OCCO)c(Br)c1
[1]
  AC50: 9.32 µM (active)
[2]
  AC50: 9.33 µM (active)

## c1ccc2c(c1)ccc1ncccc12
[1]
  outcome: inactive
[2]
  outcome: inactive

## CCCCC/C=C\C/C=C\CCCCCCCC(=O)OC
[1]
  AC50: 31.2 µM (active)
[2]
  outcome: inactive

## C=CC=CC=CCCCCC
[1]
  outcome: inactive
[2]
  outcome: inactive

## O=c1c2ccccc2oc2ccccc12
[1]
  outcome: inactive
[2]
  outcome: inactive

## O=C1CCCN1CCO
[3]
  outcome: inactive
[4]
  outcome: inactive
[5]
  outcome: inactive
[6]
  outcome: inactive
KRT18 (gene 3875)
  outcome: inactive
[7]
  outcome: inactive
[8]
  outcome: inactive
[9]
  outcome: inactive

## C#CC1(O)CC[C@H]2[C@@H]3CCC4=CCCC[C@@H]4[C@H]3CC[C@@]21C (some centres not stated)
[1]
  outcome: inactive
[2]
  AC50: 33.1 µM (active)

## CCOC(=O)c1ccccc1C(=C1C=C(Br)C(=O)C(Br)=C1)c1cc(Br)c(O)c(Br)c1
[3]
  AC50: 5.49 µM (active) and 5.66 µM (active)
[4]
  AC50: 3.9 µM (active) and 3.63 µM (active)
[5]
  AC50: 7.85 µM (active) and 7.6 µM (active)
[6]
  outcome: inactive
KRT18 (gene 3875)
  AC50: 3.98 µM (active) and 4.84 µM (active)
[7]
  AC50: 4.52 µM (active) and 2.5 µM (active)
[8]
  outcome: inactive
[9]
  AC50: 3.51 µM (active) and 3.62 µM (active)

## CCOc1nc(F)cc2nc(S(=O)(=O)Nc3c(Cl)cccc3C(=O)OC)nn12
[1]
  outcome: inactive
[2]
  outcome: inactive

## C=CCOCC(O)CCl (configuration not stated)
[1]
  outcome: inactive
[2]
  outcome: inactive

## CCCCCCCCCCCCCCCC[N+](C)(C)CC
[1]
  AC50: 9.34 µM (active)
[2]
  AC50: 2.73 µM (active)

## C=CCOc1c(Br)cc(Br)cc1Br
[1]
  outcome: inactive
[2]
  AC50: 31.2 µM (active)

## O=Nc1ccc(O)cc1
[1]
  outcome: inactive
[2]
  outcome: inactive

## S=C(NC1CCCCC1)NC1CCCCC1
[1]
  outcome: inactive
[2]
  outcome: inactive

## CCCCCCCCc1ccc(Nc2ccc(CCCCCCCC)cc2)cc1
[1]
  outcome: inactive
[2]
  outcome: inactive

## CCCCC(CC)COCC1CO1 (configuration not stated)
[3]
  outcome: inactive
[4]
  outcome: inactive
[5]
  outcome: inactive
[6]
  outcome: inactive
KRT18 (gene 3875)
  outcome: inactive
[7]
  outcome: inactive
[8]
  outcome: inactive
[9]
  outcome: inactive

## CCO[Si](C)(OCC)OCC
[3]
  outcome: inactive
[4]
  outcome: inactive
[5]
  outcome: inactive
[6]
  outcome: inactive
KRT18 (gene 3875)
  outcome: inactive
[7]
  outcome: inactive
[8]
  outcome: inactive
[9]
  outcome: inactive

## C=C[Si](OC(C)=O)(OC(C)=O)OC(C)=O
[3]
  outcome: inactive
[4]
  outcome: inactive
[5]
  outcome: inactive
[6]
  outcome: inactive
KRT18 (gene 3875)
  outcome: inactive
[7]
  outcome: inactive
[8]
  outcome: inactive
[9]
  outcome: inactive

## N#[N+]c1ccc2c(S(=O)(=O)[O-])cccc2c1O
[1]
  outcome: inactive
[2]
  outcome: inactive

## CCO[Si](CCCN=C=O)(OCC)OCC
[1]
  outcome: inactive
[2]
  outcome: inactive

## O=C(Nc1ccccc1SSc1ccccc1NC(=O)c1ccccc1)c1ccccc1
[1]
  outcome: inactive
[2]
  outcome: inactive

## CCCCC(CC)COC(=O)c1ccccc1O (configuration not stated)
[1]
  AC50: 10 µM (active)
[2]
  outcome: inactive

## C/C=C\C/C=C/CCCCCCCCOC(C)=O
[1]
  outcome: inactive
[2]
  outcome: inactive

## CCCCNc1ccc(NCCCC)c2c1C(=O)c1ccccc1C2=O
[1]
  outcome: inactive
[2]
  outcome: inactive

## c1ccc(-c2ccccn2)nc1
[1]
  outcome: inactive
[2]
  outcome: inactive

## O=C(Cl)c1cc(C(=O)Cl)cc(C(=O)Cl)c1
[1]
  AC50: 31.9 µM (active)
[2]
  AC50: 31.2 µM (active)

## CC(C)C(=O)C(C)C
[1]
  outcome: inactive
[2]
  outcome: inactive

## O=C(c1ccc(O)cc1)c1ccc(O)cc1O
[3]
  outcome: inactive
[4]
  outcome: inactive
[5]
  outcome: inactive
[6]
  outcome: inactive
KRT18 (gene 3875)
  outcome: inactive
[7]
  AC50: 20 µM (active) and 9.6 µM (active)
[8]
  outcome: inactive
[9]
  outcome: inactive

## c1ccc2c(c1)ccc1cc3c(ccc4ccccc43)cc12
[1]
  outcome: inactive
[2]
  outcome: inactive

## CO[Si](OC)(OC)c1ccccc1
[3]
  outcome: inactive
[4]
  outcome: inactive
[5]
  outcome: inactive
[6]
  outcome: inactive
KRT18 (gene 3875)
  outcome: inactive
[7]
  outcome: inactive
[8]
  outcome: inactive
[9]
  outcome: inactive

## CN1C(=O)N(C)C(O)C1O (configuration not stated)
[3]
  outcome: inactive
[4]
  outcome: inactive
[5]
  outcome: inactive
[6]
  outcome: inactive
KRT18 (gene 3875)
  outcome: inactive
[7]
  outcome: inactive
[8]
  outcome: inactive
[9]
  outcome: inactive

## C=CC(=O)OCC(Br)CBr (configuration not stated)
[1]
  outcome: inactive
[2]
  AC50: 20 µM (active)

## COCc1c(C(C)C)nc(C(C)C)c(/C=C/[C@@H](O)C[C@@H](O)CC(=O)O)c1-c1ccc(F)cc1
[1]
  AC50: 0.0515 µM (active)
[2]
  outcome: inactive

## Nc1ccc(N)c(Cl)c1
[3]
  outcome: inactive
[4]
  outcome: inactive
[5]
  AC50: 5.71 µM (active)
  outcome: inactive
[6]
  outcome: inactive
KRT18 (gene 3875)
  outcome: inactive
[7]
  AC50: 15.2 µM (active) and 7.82 µM (active)
[8]
  outcome: inactive
[9]
  AC50: 28.9 µM (active)

## CC1OC1C1CCC2(C)OC2C1 (configuration not stated)
[1]
  outcome: inactive
[2]
  outcome: inactive
